# Bioassay records as filed in PubChem.
# Sampled rows, rich in hits. Any-hit rate of the full collection: about 1.9%.
# dFosB act – mouse delta FosB homodimer activation. P13346. purified delta FosB, TAMRA-CDK5 oligo fluorescence polarization; percent of positive-control signal above neutral wells. activation, % at 25 µM. hit rate 0.99% among 340,000;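 active means mean activation above about 17%, with every replicate also reaching it, limit read from the data, passing the limit was not always enough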
# Target sequence (P13346 whole entry, looked up): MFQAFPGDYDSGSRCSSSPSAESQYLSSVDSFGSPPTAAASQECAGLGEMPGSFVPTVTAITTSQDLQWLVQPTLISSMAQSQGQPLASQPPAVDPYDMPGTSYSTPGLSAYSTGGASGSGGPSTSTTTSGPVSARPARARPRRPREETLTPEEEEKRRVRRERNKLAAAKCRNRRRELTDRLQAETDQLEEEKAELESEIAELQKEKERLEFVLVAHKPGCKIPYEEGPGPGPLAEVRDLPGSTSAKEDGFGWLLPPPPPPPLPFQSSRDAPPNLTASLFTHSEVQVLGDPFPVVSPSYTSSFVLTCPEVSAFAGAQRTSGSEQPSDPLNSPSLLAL
# NCF1 inh – inhibitors of human p47phox binding; P14598; p47phox/p22phox peptide binding, fluorescence polarization, 2 h; inhibition, % at 24.7 µM; hit rate 0.53% among 220,000; AID 1274;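 active means inhibition above about 30%, limit read from the data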;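 further: 0% = p47phox with labelled peptide and 100% = labelled peptide alone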
# 14-3-3 Bad PPI – disrupts binding of bovine 14-3-3 zeta to phospho-Bad peptide | AID 781 | inhibition, % at 21.7 µM | hit rate 0.71% among 220,000 | P63103 | TR-FRET 14-3-3zeta/Dy647-pBad peptide displacement, 1 h;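 active means inhibition above about 70%, limit read from the data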;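 further: 0% = full 14-3-3 plus peptide FRET controls and 100% = background without 14-3-3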
# Target sequence (P63103 whole entry, looked up): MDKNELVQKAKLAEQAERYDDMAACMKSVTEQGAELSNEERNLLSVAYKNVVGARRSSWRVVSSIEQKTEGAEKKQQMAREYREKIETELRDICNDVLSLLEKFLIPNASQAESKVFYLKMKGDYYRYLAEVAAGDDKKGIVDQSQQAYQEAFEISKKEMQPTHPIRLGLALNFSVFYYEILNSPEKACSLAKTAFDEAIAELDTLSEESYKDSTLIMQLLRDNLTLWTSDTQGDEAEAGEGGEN
# Efa HMGR inh – inhibitors of class II HMG-CoA reductase from Enterococcus faecalis; purified E. faecalis HMGR, NADPH absorbance 340 nm kinetic; inhibition, % at 10 µM; hit rate 0.41% among 190,000; AID 1066;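 active means inhibition above a set limit, the median over all tested compounds plus 3 SD, cut at about 9.5% in these data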;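 further: enzyme runs in reverse so mevalonate oxidation gives rising NADPH absorbance; 0% = complete reaction with DMSO and 100% = background rate lacking mevalonate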
# The depositor's hits bear a star; / = not tested or not shown; [ ] = dose if it differs, or a comment.
SMILES,dFosB act,NCF1 inh,14-3-3 Bad PPI,Efa HMGR inh
COCCC(=O)N1CCCC(C(=O)c2ccccc2SC)C1 (stereo not drawn),-0.9,/,/,/
O=S(=O)(c1ccc(-c2ccccc2)cc1)N1CCCCC1,-6.5,/,/,/
CCOc1ccccc1C(=O)NCc1ccc2c(c1)OCO2,-4.6,11.7,2.5,0.4
CN(C)CCN(C(=O)c1ccc2ccccc2c1)c1nc2c(F)cccc2s1,-8.3,/,/,/
CC(C)n1cnc2c(Nc3cccc(Cl)c3)nc(NCCCO)nc21,-3.5,-12.6,-0.2,/
O=C(NCCN1CCCCC1)Nc1cccc(Cl)c1Cl,-3.1,/,/,/
O=C(/C=C/c1cccs1)c1ccc(NC(=O)c2ccccc2F)cc1,5.0,-5.6,4.4,17.7*
O=C(Nc1ccc(OC(F)(F)F)cc1)C1CCCN(S(=O)(=O)c2cccnc2)C1 (stereo not drawn),3.5,7.0,82.2*,-0.5
O=C1c2cccc3cccc(c23)C(=O)N1CCN1CCN(C(=S)Nc2ccc(Cl)cc2)CC1,-4.3,32.0*,12.3,-1.4
O=C(c1ccc(F)cc1)C(CCCCCC(CN1CCOCC1)C(=O)c1ccc(F)cc1)CN1CCOCC1 (stereo not drawn),/,0.1,70.4*,-0.3
Cc1cccc(Nc2nc(N3CCOCC3)nc(N3CCOCC3)n2)c1,-8.7,/,/,/
COc1ccc(/C=N/NC(=O)C2C(=O)NCC2c2ccccc2)c(OC)c1 (stereo not drawn),-3.0,-5.6,-2.6,-1.0
Cc1cccc(N2CCN(C(=O)c3ccc4nc[nH]c4c3)CC2)c1C,-8.6,-11.1,-13.8,-6.1
COc1ccccc1NC(=O)c1sc2nc(-c3ccco3)ccc2c1N,-13.7,7.9,-2.0,-10.1
Cc1nn(Cc2ccc(Cl)c(Cl)c2)c(C)c1NC(=O)c1sc2ccccc2c1Cl,-6.5,-3.4,-15.8,-1.7
Cc1[nH]ccc(=O)c1Cc1c(Cl)cccc1Cl,-6.6,/,/,/
CCCCc1ccc(-c2nc(-c3ccncc3)no2)cc1,-4.2,61.5*,0.8,2.5
N=C1/C(=C\c2ccc(-c3cccc(C(=O)O)c3)o2)C(=O)N=C2SC=C(c3ccccc3)N12,-23.4,-38.2,94.4*,/
O=C(O)CCCN1C(=O)/C(=C/C=C/c2ccco2)SC1=S,-13.2,-63.5,75.7*,/
O=C(CC1Nc2cccc3cccc(c23)NC1=O)Nc1ccccc1 (stereo not drawn),-16.6,-10.8,2.0,2.4
Cc1ccccc1Cn1c([N+](=O)[O-])cnc1C,-7.2,-20.0,-3.7,3.2
CC(C)(C)NC(=O)c1ccc2nsnc2c1,3.3,-11.2,89.5*[fluorescence artefact?],2.2
Cc1ccc(NC(=O)c2cc(-c3ccc(C)c(C)c3O)n[nH]2)cc1C,22.6*,/,/,/
Brc1ccc(-c2nnc3sc(CN4CCC5(CC4)OCCO5)cn23)cc1,-2.9,12.4,-6.5,4.2
CC1CCCCC1NC(=O)COC(=O)C12CC3CC(CC(Cl)(C3)C1)C2 (stereo not drawn),-4.8,15.8,-6.9,-1.5
SMILES,dFosB act,NCF1 inh,14-3-3 Bad PPI,Efa HMGR inh
CC1(C)SC(=S)N(NC(=O)Nc2ccccc2)C1N(O)C(=O)Nc1cccc2ccccc12 (stereo not drawn),-3.8,-7.7,6.6,-2.2
COc1ccc(C)cc1NC(=O)COC(=O)C1CCN(C(=O)c2ccc(Cl)cc2)CC1,-6.2,-5.9,4.0,18.9*
CCN(Cc1ccccc1)S(=O)(=O)c1cc(C(=O)NCCCN(C)C)ccc1OC,-2.3,-8.1,-4.5,11.7*
O=C(COC(=O)/C=C/c1ccc([N+](=O)[O-])cc1)Nc1ccc2[nH]c(=O)[nH]c2c1,31.2*,/,/,/
CCN1CCN(c2ccc(S(=O)(=O)N3CCCCC3)cc2NC(=O)/C=C/c2ccc([N+](=O)[O-])cc2)CC1,51.8*,/,/,/
COc1ccc(C2CC(c3ccccc3)=NN2C(=O)COC(=O)c2cccnc2Cl)cc1 (stereo not drawn),0.0,-11.4,6.0,-6.9
COc1ccc(-c2nc(-c3cccc(C)c3)nc(Cl)c2C#N)cc1,/,-15.5,6.7,-0.1
Cc1cccc(Nc2nc(NCCCN3CCOCC3)nc(N)c2[N+](=O)[O-])c1,36.9*,-11.0,1.2,-4.7
Cc1ccc(NC2=C/C(=N/S(=O)(=O)c3cccs3)c3ccccc3C2=O)cc1C,4.1,36.1*,-4.0,0.6
CNC(=O)c1ccc(-c2ccc(F)cc2)s1,-2.9,-6.2,33.7,0.3
CC(C)c1nnc2c(N(C)S(=O)(=O)c3ccccc3)nc3ccccc3n12,-0.8,/,/,/
COc1ccc(NC(=O)CN(C)C(=O)c2cc(-c3ccc(Cl)cc3)nc3ccccc23)cc1,-5.4,/,/,/
c1ccc2c(c1)oc1c(Nc3ccc(CN4CCOCC4)cc3)ncnc12,-13.4,-13.0,78.8*,-1.1
Nc1c(C(=O)Nc2nc3ccccc3s2)sc2nc(-c3cccs3)ccc12,-5.0,-57.9,96.1*[fluorescence artefact?],-3.9
c1ccc(Nc2ncnc3c2oc2ccccc23)cc1,-31.9,-8.4,70.6*,-9.5
C(=N\Nc1ccccc1)/c1ccc(N2CCOCC2)cc1,-8.1,-3.6,88.3*[fluorescence artefact?],-9.1
c1ccc(Cn2ncc3c(N4CCCCC4)ncnc32)cc1,1.9,4.5,74.2*,0.5
C=CCc1cc(C)ccc1OCC(O)CN1CCN(c2ccccc2)CC1 (stereo not drawn),-15.3,-4.1,70.5*,0.7
CCOC(=O)N1CCN(Cc2ccc(F)cc2F)CC1,-11.6,-1.1,90.9*,4.1
Cc1ccc(N(C(C)C(=O)O)S(=O)(=O)c2c(C)[nH]c(=O)[nH]c2=O)cc1 (stereo not drawn),16.1*,-27.4,5.0,4.1
COc1ccc(NC(=O)CN(C)C(=O)CCSc2ccc(F)cc2)cc1,-15.1,/,/,/
CC(=O)Nc1ccc(NC(=O)c2cc(=O)c3cc(C)cc(C)c3o2)cc1,2.3,/,/,/
CCN(CC)C(=O)CSc1nc2cc3c(cc2c(=O)n1Cc1ccco1)OCO3,-22.4,-5.1,-11.2,-0.5
Cc1ccc(NC(=O)Cn2c3ccc(F)cc3c3nc4n(c(=O)c32)CCS4)cc1F,12.9,-8.9,-2.8,1.1
CCOC(=O)c1ccccc1NC(=O)COC(=O)Cc1ccccc1F,-4.1,/,/,/
SMILES,dFosB act,NCF1 inh,14-3-3 Bad PPI,Efa HMGR inh
COc1ccc(CCn2nnc(-c3ccc(NC(C)=O)c(Cl)c3)n2)cc1,33.5*,-11.2,6.5,1.1
COc1ccc(/C=C/C(=O)OCC(=O)Nc2cc(S(=O)(=O)N(C)C)ccc2Cl)cc1,-6.2,-29.0,-0.5,-5.9
CNC(=O)c1ccccc1NC(=O)c1ccc(C)c(S(=O)(=O)N2CCCCC2)c1,-17.1,0.8,5.5,-0.4
CCCCCCCCn1ccc(=N)cc1,-0.3,7.3,-4.4,/
O=C(Cn1cnc2c(nnn2Cc2ccc(F)cc2)c1=O)Nc1cccc(F)c1,10.7,-9.3,-9.3,-4.1
COc1ccc(C(=O)Nc2nnc(SCC(=O)NC3CCCC3)s2)c(OC)c1,-6.0,/,/,/
Cc1c(C(=O)N2CCCC2)sc(NC(=O)c2ccccc2)c1C#N,-16.0,-26.7,77.8*[fluorescence artefact?],0.1
O=C(N/N=C/C(Cl)=C/c1ccccc1)c1cnccn1,-10.0,-15.9,2.6,14.3*
CN(C)CCc1cc2c(c3c1ccc1ccccc13)OCO2,46.9*,/,/,/
CCNc1nc(NC(C)C)nc(NC(C)(C)C)n1,-10.6,-3.6,-3.6,13.0*
